Common to all, as to test: Spec-seq (EMSA and sequencing of bound and unbound bands); 100 nM BATFx-JUNB, 1 uM dsDNA library, 50 mM K acetate, 20 mM Tris-acetate, 10 mM Mg acetate, 100 ug/ml BSA, pH 7.9, 10% glycerol, 30 min on ice; native 9% PAGE at 4 C; low values mean tight binding
What all share (conditions): protein: recombinant;recombinant; tags: N-terminal mCherry-TEV, cleaved off;C-terminal 6His; copies: 1;1; dsDNA, one strand shown
(In general: In EMSA bound probe runs differently from free probe, usually more slowly.)

One assay has as its target T1, BATF;JUNB (human;human, UniProt Q16520;P17275 1-125;148-347, |).
T1 sequence 1: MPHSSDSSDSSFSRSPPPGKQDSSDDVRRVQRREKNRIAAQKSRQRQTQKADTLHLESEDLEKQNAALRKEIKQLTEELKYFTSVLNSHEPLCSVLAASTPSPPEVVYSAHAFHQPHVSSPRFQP
T1 sequence 2: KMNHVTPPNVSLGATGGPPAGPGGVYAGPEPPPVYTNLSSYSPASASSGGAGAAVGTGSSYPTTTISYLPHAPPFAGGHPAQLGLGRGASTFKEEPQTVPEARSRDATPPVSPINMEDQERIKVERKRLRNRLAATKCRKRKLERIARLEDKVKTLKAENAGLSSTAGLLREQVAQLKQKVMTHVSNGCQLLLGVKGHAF
An outline of the steps:
(§1)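 The protein, at 100 nM, was incubated with 1 μM double-stranded degenerate DNA library for 30 min on ice in NEB Cutsmart buffer with 10% glycerol, then resolved by native 9% PAGE at 4 °C. Excised bound and unbound bands were PCR-barcoded and Illumina-sequenced, and each sequence's relative binding energy in kT is −ln of its bound/unbound read-count ratio.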

For the next assay, the target named is T2, BATF2 (bZIP);JUNB (human;human, UniProt Q8N1L9;P17275 1-142;148-347, |).
T2 sequence 1: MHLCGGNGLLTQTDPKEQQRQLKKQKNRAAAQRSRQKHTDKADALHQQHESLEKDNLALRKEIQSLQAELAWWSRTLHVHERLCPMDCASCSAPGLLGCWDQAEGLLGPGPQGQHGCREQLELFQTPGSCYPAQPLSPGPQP
T2 sequence 2: T1 sequence 2
In short, it runs like this: as §1

Another assay addresses T3, BATF3;JUNB (human;human, UniProt Q9NR55;P17275 1-127;148-347, |).
T3 sequence 1: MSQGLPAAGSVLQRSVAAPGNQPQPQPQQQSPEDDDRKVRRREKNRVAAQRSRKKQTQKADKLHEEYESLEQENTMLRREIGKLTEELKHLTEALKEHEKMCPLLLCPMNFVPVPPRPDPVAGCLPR
T3 sequence 2: T1 sequence 2
In short, it runs like this: as §1

For twelve sequences, binding signal results are on record in PMC5869772, “Quantitative profiling of BATF family proteins/JUNB/IRF hetero-trimers using Spec-seq”.

As for “GATAGTCTCATTTTCACCCCGTGAAAATGGGTCATTGTTCCATTACAGTATCTGT”, the binding signal is -0.00523 kT with BATF;JUNB, 0.62 kT with BATF2 (bZIP);JUNB and 0.203 kT with BATF3;JUNB.

Turning to “GATAGTCTCATTTTCACCCCGTGAAATGAGCCAGTTGTTCCATTACAGTATCTGT”, the binding signal turned out to be 0.487 kT with BATF;JUNB, 1.33 kT with BATF2 (bZIP);JUNB and 1.1 kT with BATF3;JUNB.

Turning to “GATAGTCTCATTTTCACCCCGTGAAATGTCGTCATTGTTCCATTACAGTATCTGT”, the binding signal with BATF;JUNB is -0.357 kT; in the assay with BATF2 (bZIP);JUNB it was -0.113 kT; with BATF3;JUNB it was -0.976 kT.

“GATAGTCTCATTTTCACCCCGTGAAATGAGTGATTTGTTCCATTACAGTATCTGT”: the binding signal in the assay with BATF;JUNB came out at 0.0243 kT; in the assay with BATF2 (bZIP);JUNB, 0.704 kT; with BATF3;JUNB, 0.444 kT.

For “GATAGTCTCATTTTCACCCCGTGAAAGGACGTCATTGTTCCATTACAGTATCTGT”, the results for the binding signal with BATF;JUNB, in the assay with BATF2 (bZIP);JUNB and with BATF3;JUNB were -0.227 kT, 0.108 kT and -0.474 kT, respectively.

In the case of “GATAGTCTCATTTTCACCCCGTGAAATGAGTCCTTTGTTCCATTACAGTATCTGT”, the binding signal was determined as 0.17 kT in the assay with BATF;JUNB, 1.09 kT with BATF2 (bZIP);JUNB and 0.708 kT with BATF3;JUNB.

On to “GATAGTCTCATTTTCACCCCGTGAAATTGTGTCATTGTTCCATTACAGTATCTGT”, for which the binding signal with BATF;JUNB is -0.292 kT; in the assay with BATF2 (bZIP);JUNB it was -0.0836 kT; with BATF3;JUNB, -0.677 kT.

For the sequence “GATAGTCTCATTTTCACCCCGTGAAATGAGTCGGTTGTTCCATTACAGTATCTGT”, the binding signal was determined as 0.0858 kT in the assay with BATF;JUNB, 1.07 kT in the assay with BATF2 (bZIP);JUNB and 0.619 kT in the assay with BATF3;JUNB.

With “GATAGTCTCATTTTCACCCCGTGAAATGACTCTGTTGTTCCATTACAGTATCTGT”, the binding signal with BATF;JUNB was -0.0517 kT; in the assay with BATF2 (bZIP);JUNB, 0.667 kT; in the assay with BATF3;JUNB it was 0.481 kT.

Turning to “GATAGTCTCATTTTCACCCCGTGAAATGCGTCATTTGTTCCATTACAGTATCTGT”, the binding signal with BATF;JUNB is -0.941 kT; with BATF2 (bZIP);JUNB it was -0.434 kT; with BATF3;JUNB, -1.03 kT.

“GATAGTCTCATTTTCACCCCGTGAAAAGACTCATTTGTTCCATTACAGTATCTGT”: the binding signal with BATF;JUNB is 0.016 kT; in the assay with BATF2 (bZIP);JUNB it was 0.734 kT; with BATF3;JUNB it was 0.446 kT.

Turning to “GATAGTCTCATTTTCACCCCGTGAAATTTAGTCATTGTTCCATTACAGTATCTGT”, the binding signal in the assay with BATF;JUNB was -0.725 kT; with BATF2 (bZIP);JUNB, -0.038 kT; with BATF3;JUNB it was -0.503 kT.
